Bioassay records as filed in PubChem BioAssay.
Tau fluor counter: Counterscreen qHTS for Inhibitors of Tau Fibril Formation, Fluorescence Polarization; tau K18 P301L Alexa594 fluorescence, heparin fibrillization; Potency, µM (series often up to 57.7 µM), without a hit: at the highest dose activity change, negative = decrease; 0.93% of 280,000 active; AID 1463, 2008; further: potency means the concentration at half of the fitted maximal effect; nearly all actives have a fitted effect of over 55% in size
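Human K18 P301L tau (15 uM unlabeled plus 0.24 uM Alexa 594-labeled, final) in 100 mM sodium acetate pH 7 was mixed with compound and 20 uM heparin and incubated 6 hr at 37 C.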
Tau fibril ThT: qHTS for Inhibitors of Tau Fibril Formation, Thioflavin T Binding; 2.1% of 270,000 active; Microtubule-associated protein tau (Homo sapiens), P10636; Potency, µM (top dose mostly 57.4 µM), for the others: at the highest dose activity, negative = inhibition, hits mostly inhibitors; recombinant tau K18 P301L, heparin-induced fibrillization, ThT fluorescence; further: potency means the concentration at half of the fitted maximal effect; nearly all actives have a fitted effect of over 55% in size
Target sequence (P10636 561-689 P618L limits assumed): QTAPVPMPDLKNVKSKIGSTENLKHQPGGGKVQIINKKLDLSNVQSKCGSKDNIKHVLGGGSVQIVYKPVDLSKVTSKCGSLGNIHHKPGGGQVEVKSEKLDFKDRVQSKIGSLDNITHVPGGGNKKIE
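ThT emission at 510 nm, taken 1 hr after adding 30 uM dye, quantifies aggregates formed when 20 uM heparin acts on human tau K18 P301L for 6 hr at 37 C.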
Tau FP inhib: qHTS for Inhibitors of Tau Fibril Formation, Fluorescence Polarization. Microtubule-associated protein tau (Homo sapiens), P10636. K18 P301L tau heparin fibrillization, Alexa594 FP, 6 h. Potency, µM (highest dose often 57.7 µM), for the others: top-dose activity, negative = inhibition, usual class: inhibitors. 0.39% of 280,000 active. AID 1468, 2008; further: potency means the concentration at half of the fitted maximal effect; nearly all actives have a fitted effect of over 55% in size
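Quantitative HTS format: compounds meet 15 uM recombinant K18 P301L tau and Alexa 594-tau tracer in 100 mM sodium acetate pH 7; 20 uM heparin triggers fibrillization at 37 C over 6 hr; FP gives the signal.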
Sfp inh: qHTS Assay for Inhibitors of Bacillus subtilis Sfp phosphopantetheinyl transferase (PPTase). 4'-phosphopantetheinyl transferase ffp (Bacillus subtilis), Q9F4F7. Biochemical Sfp PPTase activity, qHTS. Potency, µM, inactives show largest response in the series, negative = inhibition, actives largely listed as inhibitors. 3.5% of 310,000 active. AID 1490, 2009;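 further: the enzyme is Sfp with the accession as filed and its product quenches rhodamine fluorescence; potency means the concentration at half of the fitted maximal effect; 0% = enzyme reaction without inhibitor and -100% = no enzyme wells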
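Fluorescence-quenching assay with 15 nM Sfp, 5 uM rhodamine-CoA and 12.5 uM BHQ-2-labelled ybbR peptide in pH 7.6 Hepes/MgCl2 buffer. Enzyme was pre-incubated with compound for 15 min at room temperature. Rate was taken from the 30-min fluorescence change (525/598 nm).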
FBPA coupling cs: qHTS Assay for Inhibitors of Fructose-1,6-bisphosphate Aldolase from Giardia Lamblia: Coupling assay counterscreen; coupling enzyme system counterscreen, AmpLite Red fluorescence; activity change, negative = inhibition, % at 58.2 µM, hits read low; 0.67% of 290,000 active; AID 2472, 2010; in the data active means activity change below about -30%
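Counterscreen lacking aldolase: glyceraldehyde-3-phosphate coupling-enzyme reagent preincubated 10 min at RT with compound (at 57.5 uM final), then substrate/coupling system with AmpLite Red added; fluorescence read at 525/598 nm after 20 min RT.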
* marks the source's active call; other numbers are inactive results; ? = inconclusive; · = not tested or not shown; ! = not confirmed by another sample; [ ] = another dose, or the depositor's remark. The list is not random: actives were taken first. Their share in the collection is about 5.2%. Unless noted, the call rests on the fitted dose curve; in most records, active means well fitted curve in the direction sought with a large enough effect; inconclusive means small, poorly fitted or top-dose-only effect, or another doubt; inactive means no such curve, though single readings can be large; an effect the other way counts as inactive or inconclusive. Unless noted, on the % scale 0 is the no-effect control and ±100 the full control effect.

SMILES | Tau fluor counter | Tau fibril ThT | Tau FP inhib | Sfp inh | FBPA coupling cs
CC(C)c1ccc(Nc2ncnc3c2c(-c2ccccc2)cn3-c2ccccc2)cc1 | 1% | -9% | -13% | · | ·
Cc1ccc(NS(=O)(=O)c2ccc3c(c2)CCCN3C(=O)C2CCC2)c(C)c1 | -17% | -3% | 3% | · | ·
CC(=O)C1=C(C)OC(N)=C(C#N)C1c1cccnc1 (stereo not given) | -8% | ? | -17% | 18% | -33*
O=S(=O)(NCC(O)COCc1ccco1)c1cccs1 (stereo not given) | 4% | -15% | -15% | 45µM* | 0
CC(C)(C)N1C(=O)[C@@H]2[C@H]3C(=CC[C@H]2C1=O)C(=O)[C@H]1O[C@H]1[C@H]3O | -12%[11.6 µM] | ? | ? | -16% | 0
CC(=O)c1cc(CN2CCC(N3CCC(C(=O)N4CCCC4)CC3)CC2)cs1 | -54% | ? | 5%[2.34 µM] | 22µM* | 2
Cc1c2cc(O)c(=O)cc-2oc2cc(O)c(O)cc12 | 10µM*[quencher] | 3.2µM* | 10µM* | 40µM* | -54*!
CCOC(=O)COc1ccc(/C=C/[N+](=O)[O-])c(OCC(=O)OCC)c1 | 7% | ? | 9% | -30% | 0
Cc1ccc(C(=O)OCC(=O)Nc2ccccc2Sc2ccccc2)cc1C | -13% | -14% | -3% | -9% | -5
COc1ccc(-n2c(=O)c3c4c(sc3n(Cc3ccc(F)cc3)c2=O)CCCC4)c(OC)c1 | -20% | -14% | -12% | · | ·
COc1ccc(C(=O)N/N=C/c2ccc(N3CCOCC3)o2)cc1OC | -10% | ? | 0% | 3.5µM* | -35*
CCOC(=O)c1c(/N=C/c2ccc(OC)cc2O)sc2c1CCN(C)C2 | ? | ? | -11% | -22% | -20
O=C(Nc1n[nH]c(=S)s1)c1ccco1 | · | · | · | 56µM* | 0
COc1ccc(NC(=O)CSc2nc3c(cc2C#N)CN(C)CC3)cc1 | -21% | ? | -2% | 10% | -13
Nc1cccc2c(=O)[nH]ccc12 | · | · | · | -21% | -6
Cc1ccc(N(CC(=O)N2CCN(c3cccc(C)c3C)CC2)S(=O)(=O)c2c(C)nn(C)c2C)cc1 | -19% | ? | 4% | · | ·
NC(=O)c1ccc(NCC2CCCO2)c([N+](=O)[O-])c1 (stereo not given) | · | · | · | -98% | 3
CCCCCCCCCC[N+](C)(C)CC/C=C1/c2ccccc2Sc2ccc(Cl)cc21 | · | · | · | 32µM* | -3
Cc1ccccc1CNC(=O)CCC(=O)N1CCSc2ccccc21 | 0% | 0% | 3% | · | ·
Cc1cccc(NC(=O)CSc2nccn2Cc2ccc(F)cc2)c1C | -13% | -4% | -3% | · | ·
COc1cc(/C=N/Nc2nc3ccccc3[nH]2)ccc1O | ? | 5µM* | ? | 11µM* | 1
CC(C)C(c1nnnn1C1CCCCC1)N1CCc2ccccc2C1 (stereo not given) | 0% | -6% | -2% | -16% | -28
CCCS(=O)(=O)N1CCN(C2Cc3ccccc3C2)CC1 | -19% | · | 0% | 89µM* | -3
NC(=O)CC(NC(=O)c1ccc(Br)cc1)c1ccc(NCc2ccc(F)c(F)c2)c([N+](=O)[O-])c1 (stereo not given) | -14% | ? | -14% | 50µM* | 3
CCCOc1ccc(C2c3c(oc4ccccc4c3=O)C(=O)N2c2nc(C)c(C(=O)OCC)s2)cc1 (stereo not given) | -9% | -11% | 0% | · | ·
SMILES | Tau fluor counter | Tau fibril ThT | Tau FP inhib | Sfp inh | FBPA coupling cs
CC(C)n1c(=O)[nH][nH]c1=S | -26% | 28µM* | ? | 8.9µM* | 2
COc1ccc(C[C@H]2CN3C(=NC[C@@H]3C(C)C)N2C[C@H](C)NC(=O)c2ccc(C)c(Br)c2)cc1 | 0% | -6% | 8% | 4% | 1
Cc1ccc(CN(C)C(=O)C2CCCN2C(=O)c2cccs2)o1 (stereo not given) | -4% | ? | -13% | 35µM* | 1
Cc1cc(OC(C)C)nc(-c2ccccc2O)n1 | -15% | ? | ? | -1% | -1
C=CCn1c(NS(=O)(=O)c2ccccc2)c(S(=O)(=O)c2ccc(C)cc2)c2nc3ccccc3nc21 | -1% | 6% | 1% | 40µM* | -59*
CCc1nc(SCC(=O)NCCc2ccccc2)c2oc3ccccc3c2n1 | 0% | -7% | 2% | -8% | 2
Cc1sc2nc3c(C(=O)N4CCCC4)cc(C(=O)c4ccccc4O)cn3c(=O)c2c1C | -9% | ? | 3% | 22µM* | 1
NC(=O)c1c(NC(=O)c2noc3c2CCCC3)sc2c1CCCC2 | -26% | 28µM* | ? | · | ·
COc1ccc(OC)c(C2Nc3c(Cl)ccc(C(=O)O)c3C3C=CCC32)c1 (stereo not given) | -7% | ? | -12% | 22µM* | 26
Cc1ccc(-c2nn(-c3cccc(F)c3)cc2CNCc2cccnc2)o1 | -14% | -18% | -5% | -3% | -1
COc1cc(/C=C2\SC(=S)N(NS(=O)(=O)c3ccc(C)cc3)C2=O)ccc1O | -16% | 10µM* | 6% | -11% | 11
CC(=O)N[C@@H]1C(O[C@H]2O[C@H](C(=O)O)C(O)[C@H](O)[C@H]2O)[C@H](O)[C@@H](CO)O[C@H]1O[C@@H]1C(C(=O)O)O[C@@H](O[C@H]2[C@H](O)[C@@H](CO)OC(O)[C@@H]2NC(C)=O)[C@H](O)[C@H]1O (stereo not given in full) | · | · | · | 26% | ·
CSC1=N/C(=C\c2ccc(C)cc2)C(=O)S1 | -12% | -14% | -5% | -7% | 1
O=C1NC(=S)SC1=C1CCCC1 | -21% | ? | ? | 40µM* | 2
N#CC1=C(N)OC2=C(CCC/C2=C/c2ccoc2)C1c1ccoc1 (stereo not given) | -21% | 28µM* | ? | 40µM* | -6
O=C1C=CC(=O)N1N(c1ccccc1)c1ccccc1 | 3% | -10% | 0% | 32µM* | 0
C[C@H](N)CCCP(=O)(O)O | -1% | 2% | -3% | ? | ·
Cc1ccc(-c2nc3ncccn3c2Nc2ccccc2C)o1 | -11% | -10% | 14% | 40µM* | 0
COc1cc(-c2nc(S(=O)(=O)c3ccc(C)cc3)c(N(C)C)o2)cc(OC)c1OC | 2% | ? | 5% | 56µM* | 3
